This is a sample that favours compounds with a hit; in the whole collection about 3.5% have one here.
Pf apPOL inh – Pf-apPOL DNA polymerase inhibition. AID 1794808. Recombinant Pf-apPOL, molecular beacon fluorescence, 1.5 h. 210,000 tested, 0.25% active. inhibition, % at 10 µM
mHTT CaM bind – mHTT-calmodulin interaction abrogation; P42858; AID 1671202; AlphaScreen His-mHTT/GST-CaM binding, luminescence; inhibition, % at 15 µM; 190,000 tested, 3.6% active;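 also: 0% = both proteins with DMSO and 100% = one protein alone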
* hit, by the source's call; x = no result shown. Rule as the data show it: active = inhibition above about 50%; inactive = the rest.

SMILES | Pf apPOL inh | mHTT CaM bind
COC(=O)Oc1ccc2c(=O)c(Oc3ccccc3Cl)coc2c1 | 2 | 69*
N#CCc1nn(-c2ccccc2)c(N)c1C#N | 0 | 4
Cc1cccc(NC(=O)N2CCC3(C2)Nc2cccnc2NC3=NCc2ccccc2)c1 (stereo unspecified) | -2 | -1
CCCC(=O)Nc1c(C)nc2sccn2c1=O | -2 | -5
CCCC(=O)NC(c1ccco1)c1cc(Cl)c2cccnc2c1O (stereo unspecified) | 13 | 43
O=C1CC(c2ccccc2)CC2=C1C(c1ccc(Cl)c([N+](=O)[O-])c1)Nc1ccccc1N2 (stereo unspecified) | 2 | 84*
CC(=O)Nc1cccc(N2CC(C(=O)Nc3ccc(F)cc3C)CC2=O)c1 (stereo unspecified) | 87* | 4
O=C(c1cnn2c(C(F)(F)F)cc(-c3ccco3)nc12)N1CCN(c2cccc(Cl)c2)CC1 | -2 | 7
Cc1ccc2[nH]c(O)c(C(=O)C(=O)Nc3cc(Cl)cc(Cl)c3)c2c1 | -7 | -3
Cc1ccc(NC(=O)N2CCn3cccc3C2Cc2ccccc2)cc1F (stereo unspecified) | 3 | 4
COc1cc(C(CC(=O)N2CCOCC2)c2c(OC)cc(OC)c3c(-c4ccccc4)cc(=O)oc23)cc(OC)c1OC (stereo unspecified) | -6 | 47
O=C1C=C2c3ccccc3CC3(CCCC3)N2C1=O | 0 | 84*
CCc1ccc(CNC(=O)C2CCN(c3cncnc3N3CCCC3)CC2)cc1 | 1 | 7
O=C1Cc2ccccc2C1=C1Cc2ccccc2C1 | 12 | x
COc1cccc(NC(=O)N2CCc3cn(C)c4cccc(c34)C2)c1 | -4 | 14
CCC[C@H]1[C@@H](OC(=O)N2CCN(c3ccccc3)CC2)CC[C@@]23CCCN2C(=O)CCC[C@@H]13 | -5 | 99*
CCOc1ccc(NC(=O)CCN2CCN(C3c4ccccc4-c4ccccc43)CC2)cc1 | -1 | 4
CS(=O)(=O)N1CC(C(=O)NCc2ccc(N3CCOCC3)cc2)C2(CCCCC2)C1 (stereo unspecified) | -7 | 15
COc1ccc(OC)c(NC(=O)c2c(NCc3ccc(OC)c(OC)c3)sc3c2CCC3)c1 | -17 | 52*
CCOC(=O)C1CCN(C(=O)CN2CCN(c3ccc4c(c3)OCO4)C2=O)CC1 | -1 | -5
CC(C)N1CCC2(CC1)N=C(c1ccccc1O)CC(c1ccccc1O)N2 (stereo unspecified) | -2 | 20
COc1ccc(C)cc1NC(=O)CN1CCc2ccccc2C1C(=O)N1CCC(C)CC1 (stereo unspecified) | -5 | 61*
Cc1ccc(S(=O)(=O)N2CCC3(CC2)NCCN=C3NCc2cccc(F)c2)c(C)c1 | -1 | 2
CC1=C(C(=O)Nc2cccc(F)c2)C(c2ccccc2Cl)C2=C(CCCC2=O)N1 (stereo unspecified) | -2 | -3
COc1ccc(C2CC(c3cccc(Br)c3)Nc3ncnn32)c(OC)c1OC (stereo unspecified) | -4 | 60*
SMILES | Pf apPOL inh | mHTT CaM bind
CSc1ccccc1-c1nnc(NC(=O)CCOc2ccccc2)o1 | 0 | -2
O=C(NCc1ccc(F)cc1)c1nnn(-c2ccc(F)cc2)c1-c1ccncc1 | -3 | -5
N#CC1=C(N)N(c2cccc(Br)c2)C2=C(C(=O)CCC2)C1c1cccs1 (stereo unspecified) | 2 | 68*
COc1cc2c(cc1OC)C(c1cccc(Cl)c1Cl)CC(=O)N2 (stereo unspecified) | -5 | 9
COc1cccc(N2C(=O)NC3CC2(C)Oc2ccc(Cl)cc23)c1 (stereo unspecified) | 15 | 31
Cc1ccc(NC(=O)Cc2nc(-c3ccccn3)n[nH]2)cc1F | -12 | 69*
O=C(C=Cc1ccccc1)Oc1ccc2c(c1)OC(=Cc1ccco1)C2=O | 6 | 79*
CCOc1ccc(C(=O)Nc2c3c(nn2-c2ccc(C)cc2)CS(=O)(=O)C3)cc1OCC | 1 | 9
O=C(Cn1ccc2ccc(N3CCCCCC3)nc21)NC1CCCCC1 | 2 | 50*
COCCNC(=O)C1Cc2ccccc2N2CCN(c3ccccc3F)CC12 (stereo unspecified) | 0 | 5
O=C(Cc1cccc(Cl)c1)N1CCc2[nH]nc(C(=O)N3CCCCC3)c2C1 | -3 | 3
O=C(CSc1nnc(NC(=O)c2cccs2)s1)NCc1ccccc1Cl | -3 | -4
COc1cccc(CCNC2CC(=O)N(c3ccc(NC(C)=O)cc3)C2=O)c1 (stereo unspecified) | -6 | 4
O=C(Nc1ccccn1)c1cc(I)ccc1Cl | -2 | -3
CN1C2=NCCN2C(=O)c2cc(Cl)ccc21 | -5 | x
CC1=CC(=O)C=C(C)C1=NOC(=O)/C=C/c1ccccc1 | 0 | 100*
Cc1nc2ncccn2c1-c1csc(NCc2ccccc2)n1 | -2 | 7
Cc1ccc(OCCSc2nc3ccccc3n2CC(O)CO)c(C(C)C)c1 (stereo unspecified) | 0 | 31
COCCN1C(=O)c2ccccc2C(C(=O)N(C)C2CCCCC2)C1c1ccc(F)cc1 (stereo unspecified) | 1 | 5
COc1ccc(-c2ccccc2)cc1NCc1ccc(OC)c(OC)c1 | -6 | 73*
COc1ccc(-c2nnc(NC(=O)c3ccc(OC)c(OC)c3)o2)cc1 | -7 | 50*
COc1ccc(OC)c(C2C(C(C)=O)=C(O)C(=O)N2CC2CCCO2)c1 (stereo unspecified) | -5 | -1
CC(=O)C1=C(C)NC(SCC(=O)c2cccc(Cl)c2)=C(C#N)C1c1sccc1C (stereo unspecified) | 100* | -48
O=c1[nH]c(=O)n(Br)c(=O)n1Br | 4 | 5
C=CCOC(=O)Oc1ccc2c(=O)c(-c3ccccc3OC)coc2c1 | 8 | 23
COc1ccc(-c2cn3c4ccccc4nc3n2CCN2CCCCC2)cc1 | -5 | 42
